Like-named read-outs stand apart in the source and are kept apart here.
What was measured:
Details in all cases: read-out: apparent Kd, n = 1
[1] = system: MAP2K1
[2] = system: MAP3K5
[3] = system: MAPK10
[4] = compound concentrations:100 nM and 1000 nM (sheet 'Lestaurtinib' of Supplementary Table 1),run:Lestaurtinib_02584_R2,Plate:MR017
[5] = compound concentrations:100 nM and 1000 nM (sheet 'Lestaurtinib' of Supplementary Table 1),run:Lestaurtinib_02584_R3,Plate:MR017
[6] = compound concentrations:100 nM and 1000 nM (sheet 'Lestaurtinib' of Supplementary Table 1),run:Lestaurtinib_02601_R1,Plate:MR018
[7] = compound concentrations:100 nM and 1000 nM (sheet 'Lestaurtinib' of Supplementary Table 1),run:Lestaurtinib_02606_R1,Plate:MR019
[8] = compound concentrations:100 nM and 1000 nM (sheet 'Lestaurtinib' of Supplementary Table 1),run:Lestaurtinib_02724_R1,Plate:MR021
[9] = compound concentrations:100 nM and 1000 nM (sheet 'Lestaurtinib' of Supplementary Table 1),run:Lestaurtinib_02741_R1,Plate:MR023
[10] = compound concentrations:100 nM and 1000 nM (sheet 'Lestaurtinib' of Supplementary Table 1),run:Lestaurtinib_02765_R3,Plate:MR026
[11] = compound concentrations:100 nM and 1000 nM (sheet 'Lestaurtinib' of Supplementary Table 1),run:Lestaurtinib_02766_R3,Plate:MR027
[12] = compound concentrations:100 nM and 1000 nM (sheet 'Lestaurtinib' of Supplementary Table 1),run:Lestaurtinib_02768_R3,Plate:MR028
[13] = compound concentrations:100 nM and 1000 nM (sheet 'Lestaurtinib' of Supplementary Table 1),run:Lestaurtinib_02795_R2,Plate:MR022
[14] = compound concentrations:100 nM and 1000 nM (sheet 'Lestaurtinib' of Supplementary Table 1),run:Lestaurtinib_03172_R3,Plate:MR031
[15] = compound concentrations:100 nM and 1000 nM (sheet 'Lestaurtinib' of Supplementary Table 1),run:Lestaurtinib_03260_R1,Plate:MR033
[16] = compound concentrations:100 nM and 1000 nM (sheet 'Lestaurtinib' of Supplementary Table 1),run:Lestaurtinib_03260_R3,Plate:MR033
[17] = compound concentrations:100 nM and 1000 nM (sheet 'Lestaurtinib' of Supplementary Table 1),run:Lestaurtinib_02367_R1,Plate:MR003
[18] = compound concentrations:100 nM and 1000 nM (sheet 'Lestaurtinib' of Supplementary Table 1),run:Lestaurtinib_02407_R1,Plate:MR005
[19] = compound concentrations:100 nM and 1000 nM (sheet 'Lestaurtinib' of Supplementary Table 1),run:Lestaurtinib_02407_R2,Plate:MR005
[20] = compound concentrations:100 nM and 1000 nM (sheet 'Lestaurtinib' of Supplementary Table 1),run:Lestaurtinib_02422_R2,Plate:MR006
[21] = compound concentrations:100 nM and 1000 nM (sheet 'Lestaurtinib' of Supplementary Table 1),run:Lestaurtinib_02437_R1,Plate:MR007
[22] = compound concentrations:100 nM and 1000 nM (sheet 'Lestaurtinib' of Supplementary Table 1),run:Lestaurtinib_02437_R2,Plate:MR007
[23] = compound concentrations:100 nM and 1000 nM (sheet 'Lestaurtinib' of Supplementary Table 1),run:Lestaurtinib_02473_R1,Plate:MR010
[24] = compound concentrations:100 nM and 1000 nM (sheet 'Lestaurtinib' of Supplementary Table 1),run:Lestaurtinib_02473_R2,Plate:MR010
[25] = compound concentrations:100 nM and 1000 nM (sheet 'Lestaurtinib' of Supplementary Table 1),run:Lestaurtinib_02473_R3,Plate:MR010

Substance: Lestaurtinib
- potency estimated from few doses ([1]; compound concentrations:100 nM and 1000 nM (sheet 'Lestaurtinib' of Supplementary Table 1),run:Lestaurtinib_02577_R3,Plate:MR016): 1750 nM
- potency estimated from few doses [1, 4]: 1720 nM
- potency estimated from few doses [1, 5]: 1990 nM
- potency estimated from few doses [1, 6]: 876 nM
- potency estimated from few doses [1, 7]: 884 nM
- potency estimated from few doses [1, 8]: 1600 nM
- potency estimated from few doses ([1]; compound concentrations:100 nM and 1000 nM (sheet 'Lestaurtinib' of Supplementary Table 1),run:Lestaurtinib_02724_R2,Plate:MR021): 2070 nM
- potency estimated from few doses ([1]; compound concentrations:100 nM and 1000 nM (sheet 'Lestaurtinib' of Supplementary Table 1),run:Lestaurtinib_02724_R3,Plate:MR021): 1610 nM
- potency estimated from few doses [1, 9]: 2060 nM
- potency estimated from few doses ([1]; compound concentrations:100 nM and 1000 nM (sheet 'Lestaurtinib' of Supplementary Table 1),run:Lestaurtinib_02741_R3,Plate:MR023): 1320 nM
- potency estimated from few doses ([1]; compound concentrations:100 nM and 1000 nM (sheet 'Lestaurtinib' of Supplementary Table 1),run:Lestaurtinib_02748_R1,Plate:MR024): 1440 nM
- potency estimated from few doses ([1]; compound concentrations:100 nM and 1000 nM (sheet 'Lestaurtinib' of Supplementary Table 1),run:Lestaurtinib_02748_R3,Plate:MR024): 1400 nM
- potency estimated from few doses ([1]; compound concentrations:100 nM and 1000 nM (sheet 'Lestaurtinib' of Supplementary Table 1),run:Lestaurtinib_02752_R2,Plate:MR025): 1510 nM
- potency estimated from few doses ([1]; compound concentrations:100 nM and 1000 nM (sheet 'Lestaurtinib' of Supplementary Table 1),run:Lestaurtinib_02765_R2,Plate:MR026): 1620 nM
- potency estimated from few doses [1, 10]: 1670 nM
- potency estimated from few doses ([1]; compound concentrations:100 nM and 1000 nM (sheet 'Lestaurtinib' of Supplementary Table 1),run:Lestaurtinib_02766_R1,Plate:MR027): 964 nM
- potency estimated from few doses [1, 11]: 1540 nM
- potency estimated from few doses [1, 12]: 2210 nM
- potency estimated from few doses [1, 13]: 771 nM
- potency estimated from few doses ([1]; compound concentrations:100 nM and 1000 nM (sheet 'Lestaurtinib' of Supplementary Table 1),run:Lestaurtinib_02802_R1,Plate:MR029): 1900 nM
- potency estimated from few doses ([1]; compound concentrations:100 nM and 1000 nM (sheet 'Lestaurtinib' of Supplementary Table 1),run:Lestaurtinib_02896_R1,Plate:MR030): 803 nM
- potency estimated from few doses [1, 14]: 823 nM
- potency estimated from few doses ([1]; compound concentrations:100 nM and 1000 nM (sheet 'Lestaurtinib' of Supplementary Table 1),run:Lestaurtinib_03252_R1,Plate:MR032): 1540 nM
- potency estimated from few doses [1, 15]: 1210 nM
- potency estimated from few doses [1, 16]: 2310 nM
- potency estimated from few doses ([2]; compound concentrations:100 nM and 1000 nM (sheet 'Lestaurtinib' of Supplementary Table 1),run:Lestaurtinib_02364_R1,Plate:MR002): 938 nM
- potency estimated from few doses [2, 17]: 1240 nM
- potency estimated from few doses ([2]; compound concentrations:100 nM and 1000 nM (sheet 'Lestaurtinib' of Supplementary Table 1),run:Lestaurtinib_02381_R1,Plate:MR004): 987 nM
- potency estimated from few doses ([2]; compound concentrations:100 nM and 1000 nM (sheet 'Lestaurtinib' of Supplementary Table 1),run:Lestaurtinib_02381_R2,Plate:MR004): 926 nM
- potency estimated from few doses ([2]; compound concentrations:100 nM and 1000 nM (sheet 'Lestaurtinib' of Supplementary Table 1),run:Lestaurtinib_02381_R3,Plate:MR004): 826 nM
- potency estimated from few doses [2, 18]: 1600 nM
- potency estimated from few doses [2, 19]: 1350 nM
- potency estimated from few doses [2, 20]: 1150 nM
- potency estimated from few doses [2, 21]: 1460 nM
- potency estimated from few doses [2, 22]: 983 nM
- potency estimated from few doses ([2]; compound concentrations:100 nM and 1000 nM (sheet 'Lestaurtinib' of Supplementary Table 1),run:Lestaurtinib_02438_R2,Plate:MR008): 1370 nM
- potency estimated from few doses ([2]; compound concentrations:100 nM and 1000 nM (sheet 'Lestaurtinib' of Supplementary Table 1),run:Lestaurtinib_02438_R3,Plate:MR008): 1530 nM
- potency estimated from few doses ([2]; compound concentrations:100 nM and 1000 nM (sheet 'Lestaurtinib' of Supplementary Table 1),run:Lestaurtinib_02443_R1,Plate:MR009): 1310 nM
- potency estimated from few doses ([2]; compound concentrations:100 nM and 1000 nM (sheet 'Lestaurtinib' of Supplementary Table 1),run:Lestaurtinib_02443_R2,Plate:MR009): 1410 nM
- potency estimated from few doses [2, 23]: 969 nM
- potency estimated from few doses [2, 24]: 1430 nM
- potency estimated from few doses [2, 25]: 858 nM
- potency estimated from few doses ([2]; compound concentrations:100 nM and 1000 nM (sheet 'Lestaurtinib' of Supplementary Table 1),run:Lestaurtinib_02482_R1,Plate:MR011): 1460 nM
- potency estimated from few doses ([2]; compound concentrations:100 nM and 1000 nM (sheet 'Lestaurtinib' of Supplementary Table 1),run:Lestaurtinib_02482_R2,Plate:MR011): 1890 nM
- potency estimated from few doses ([2]; compound concentrations:100 nM and 1000 nM (sheet 'Lestaurtinib' of Supplementary Table 1),run:Lestaurtinib_02487_R1,Plate:MR012): 1210 nM
- potency estimated from few doses ([2]; compound concentrations:100 nM and 1000 nM (sheet 'Lestaurtinib' of Supplementary Table 1),run:Lestaurtinib_02566_R1,Plate:MR014): 946 nM
- potency estimated from few doses ([2]; compound concentrations:100 nM and 1000 nM (sheet 'Lestaurtinib' of Supplementary Table 1),run:Lestaurtinib_02572_R3,Plate:MR015): 1620 nM
- potency estimated from few doses ([2]; compound concentrations:100 nM and 1000 nM (sheet 'Lestaurtinib' of Supplementary Table 1),run:Lestaurtinib_02577_R1,Plate:MR016): 1360 nM
- potency estimated from few doses [2, 4]: 1300 nM
- potency estimated from few doses [2, 5]: 1360 nM
- potency estimated from few doses [2, 6]: 1700 nM
- potency estimated from few doses ([2]; compound concentrations:100 nM and 1000 nM (sheet 'Lestaurtinib' of Supplementary Table 1),run:Lestaurtinib_02601_R2,Plate:MR018): 1460 nM
- potency estimated from few doses [2, 7]: 1440 nM
- potency estimated from few doses ([2]; compound concentrations:100 nM and 1000 nM (sheet 'Lestaurtinib' of Supplementary Table 1),run:Lestaurtinib_02606_R3,Plate:MR019): 1350 nM
- potency estimated from few doses ([2]; compound concentrations:100 nM and 1000 nM (sheet 'Lestaurtinib' of Supplementary Table 1),run:Lestaurtinib_02624_R1,Plate:MR020): 1440 nM
- potency estimated from few doses ([2]; compound concentrations:100 nM and 1000 nM (sheet 'Lestaurtinib' of Supplementary Table 1),run:Lestaurtinib_02624_R2,Plate:MR020): 998 nM
- potency estimated from few doses [2, 8]: 998 nM
- potency estimated from few doses [2, 9]: 916 nM
- potency estimated from few doses ([2]; compound concentrations:100 nM and 1000 nM (sheet 'Lestaurtinib' of Supplementary Table 1),run:Lestaurtinib_02765_R1,Plate:MR026): 1490 nM
- potency estimated from few doses [2, 10]: 1830 nM
- potency estimated from few doses ([2]; compound concentrations:100 nM and 1000 nM (sheet 'Lestaurtinib' of Supplementary Table 1),run:Lestaurtinib_02766_R2,Plate:MR027): 1150 nM
- potency estimated from few doses [2, 11]: 942 nM
- potency estimated from few doses ([2]; compound concentrations:100 nM and 1000 nM (sheet 'Lestaurtinib' of Supplementary Table 1),run:Lestaurtinib_02768_R1,Plate:MR028): 1150 nM
- potency estimated from few doses [2, 12]: 923 nM
- potency estimated from few doses [2, 13]: 1340 nM
- potency estimated from few doses ([2]; compound concentrations:100 nM and 1000 nM (sheet 'Lestaurtinib' of Supplementary Table 1),run:Lestaurtinib_02802_R3,Plate:MR029): 687 nM
- potency estimated from few doses ([2]; compound concentrations:100 nM and 1000 nM (sheet 'Lestaurtinib' of Supplementary Table 1),run:Lestaurtinib_03172_R1,Plate:MR031): 1310 nM
- potency estimated from few doses [2, 14]: 1570 nM
- potency estimated from few doses [2, 15]: 1750 nM
- potency estimated from few doses ([2]; compound concentrations:100 nM and 1000 nM (sheet 'Lestaurtinib' of Supplementary Table 1),run:Lestaurtinib_03260_R2,Plate:MR033): 1460 nM
- potency estimated from few doses [2, 16]: 1580 nM
- potency estimated from few doses ([3]; compound concentrations:100 nM and 1000 nM (sheet 'Lestaurtinib' of Supplementary Table 1),run:Lestaurtinib_02339_R2,Plate:MR001): 617 nM
- potency estimated from few doses ([3]; compound concentrations:100 nM and 1000 nM (sheet 'Lestaurtinib' of Supplementary Table 1),run:Lestaurtinib_02339_R3,Plate:MR001): 1150 nM
- potency estimated from few doses ([3]; compound concentrations:100 nM and 1000 nM (sheet 'Lestaurtinib' of Supplementary Table 1),run:Lestaurtinib_02364_R2,Plate:MR002): 618 nM
- potency estimated from few doses ([3]; compound concentrations:100 nM and 1000 nM (sheet 'Lestaurtinib' of Supplementary Table 1),run:Lestaurtinib_02364_R3,Plate:MR002): 801 nM
- potency estimated from few doses [3, 17]: 1620 nM
- potency estimated from few doses ([3]; compound concentrations:100 nM and 1000 nM (sheet 'Lestaurtinib' of Supplementary Table 1),run:Lestaurtinib_02367_R3,Plate:MR003): 623 nM
- potency estimated from few doses [3, 18]: 932 nM
- potency estimated from few doses [3, 19]: 763 nM
- potency estimated from few doses ([3]; compound concentrations:100 nM and 1000 nM (sheet 'Lestaurtinib' of Supplementary Table 1),run:Lestaurtinib_02407_R3,Plate:MR005): 1460 nM
- potency estimated from few doses ([3]; compound concentrations:100 nM and 1000 nM (sheet 'Lestaurtinib' of Supplementary Table 1),run:Lestaurtinib_02422_R1,Plate:MR006): 575 nM
- potency estimated from few doses [3, 20]: 964 nM
- potency estimated from few doses ([3]; compound concentrations:100 nM and 1000 nM (sheet 'Lestaurtinib' of Supplementary Table 1),run:Lestaurtinib_02422_R3,Plate:MR006): 609 nM
- potency estimated from few doses [3, 21]: 865 nM
- potency estimated from few doses [3, 22]: 838 nM
- potency estimated from few doses ([3]; compound concentrations:100 nM and 1000 nM (sheet 'Lestaurtinib' of Supplementary Table 1),run:Lestaurtinib_02443_R3,Plate:MR009): 798 nM
- potency estimated from few doses [3, 23]: 970 nM
- potency estimated from few doses [3, 24]: 755 nM
- potency estimated from few doses [3, 25]: 882 nM

Source: PMC11062922 (Nature Chemical Biology, 2023)
